Results published in PubChem BioAssay (NCATS).
Inconclusive results are not listed. Activity calls are given as the source filed them. Calls come from the whole dose curve; as a rule, active = well fitted cell-killing curve with a large enough effect; inconclusive = small, poorly fitted or top-dose-only effect, or effect the other way; inactive = no such curve, though single readings can be large or run the other way.

Test: Quantitative High-Throughput drug screen in 47 multiple myeloma cell lines against the NCATS MIPE library collection: INA6_PLB cell viability assay (AID 1918965; note: nearly all actives have a fitted effect of over 55% in size)
Conditions: INA6 myeloma viability, CellTiter-Glo ATP luminescence, 48 h; series mostly up to 45.8 µM
Method in brief: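 Steps: seed 500 cells per well; pin-transfer MIPE 4.0 library; incubate 48 h at 37C, 5% CO2, humidified; add CellTiter-Glo, 5 min room temperature; read luminescence.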
Potency is the fitted concentration of half-maximal effect.

Structure (SMILES)	Potency
CC(C)N(CCNC(=O)CN1CCCC1=O)C(C)C	inactive
CC[C@@]1(O)C(=O)OCc2c1cc1n(c2=O)Cc2cc3ccccc3nc2-1	0.0209 µM (active)
COc1ccc2c(c[n+](C)c3c4cc5c(cc4ccc23)OCO5)c1OC	8.33 µM (active)
O=S(=O)(CC1CS1)c1ccc(Oc2ccccc2)cc1 (configuration not stated)	14.8 µM (active)
CO[C@H]1CCC(O[C@H]2C[C@H]([C@]3(C)CC[C@]4(C[C@H](O)[C@@H](C)[C@@H]([C@@H](C)C=C(C)C(=O)[C@H](C)C[C@H](C)C(=O)O)O4)O3)O[C@]3(O[C@@H]([C@H]4O[C@@](O)(CO)[C@H](C)C[C@H]4C)C[C@H]3C)[C@H]2C)O[C@H]1C (some centres not stated)	0.526 µM (active)
COc1ccc2c(c1)CN(C)CC2c1ccc(Cl)c(Cl)c1 (configuration not stated)	23.5 µM (active)
CCNC(=O)C[C@@H]1N=C(c2ccc(Cl)cc2)c2cc(OC)ccc2-n2c(C)nnc21	0.132 µM (active)
O=S(=O)(F)Cc1ccccc1	1.18 µM (active)
Cc1c(C(=O)Nc2cccc(C(F)(F)F)c2)cc(-c2ccccc2)n1CCCN1CCOCC1	16.6 µM (active)
CN(C)[C@@H]1C(=O)C(C(N)=O)=C(O)[C@@]2(O)C(=O)C3=C(O)c4c(O)cccc4[C@@](C)(O)[C@H]3[C@H](O)[C@@H]12	inactive
C[C@H]([C@H](O)CCC(C)(C)O)[C@H]1CC[C@@]2(O)C3=CC(=O)[C@@H]4C[C@@H](O)[C@@H](O)C[C@]4(C)[C@@H]3CC[C@]12C	inactive
CC(=CCCC1=CCC(C2=CC(=O)OC2O)OC1O)CCC1=C(C)CCCC1(C)C (configuration not stated)	inactive
COc1ccc2c(c1)[C@]13CCCCC1C(C2)N(C)CC3 (some centres not stated)	inactive
CCN(CC)C(=O)c1ccc(C2=CC3(CCNCC3)Oc3cccc(O)c32)cc1	inactive
CCC(=O)OC1CCC2C3CCC4=CC(=O)CC[C@@]4(C)C3CC[C@]12C (some centres not stated)	20.9 µM (active)
C[C@@H]1CC[C@H]2[C@@H](C)C(=O)O[C@@H]3O[C@@]4(C)CC[C@H]1[C@]32OO4	1.18 µM (active)
O=c1[nH]c2ccccc2n1C1CCN(Cc2ccc(-c3[nH]c4cc5ncnc5cc4nc3-c3ccccc3)cc2)CC1	1.48 µM (active)
c1ccc2c(CN3CCNCC3)cccc2c1	inactive
CC(=O)O[C@@]12CO[C@H]1C[C@H](O)[C@@]1(C)C(=O)[C@H](O)C3=C(C)[C@@H](O)C[C@@](O)([C@@H](OC(=O)c4ccccc4)[C@@H]21)C3(C)C	1.48 µM (active)
CC(=O)N(C)c1cccc(-c2ccnc3c(C(=O)c4cccs4)cnn23)c1	14.8 µM (active)
C[C@@]12OC(=O)[C@]1([C@@H](O)[C@@H]1C=CCCC1)NC(=O)[C@H]2CCCl	0.001 µM (active)
COc1cc([C@@H]2c3cc4c(cc3[C@@H](O)C3COC(=O)C32)OCO4)cc(OC)c1O (some centres not stated)	0.0418 µM (active)
CC1(N2CCC(n3c([C@@H]4CCCNC4)nc4ccccc43)CC2)CCCCCCC1	14.8 µM (active)
CSCC[C@@H](NC(=O)[C@@H](Cc1ccccc1)NC(=O)CNC(=O)CNC(=O)[C@@H](N)Cc1ccc(O)cc1)C(=O)O	inactive
C[C@@H]1O[C@@H](O[C@@H]2C=C3CC[C@@H]4[C@@H](CC[C@]5(C)[C@H](c6ccc(=O)oc6)CC[C@@]45O)[C@@]3(C)CC2)[C@H](O)[C@H](O)[C@H]1O	0.0264 µM (active)
O=C(Nc1ccncc1)C(=O)c1cn(Cc2ccc(Cl)cc2)c2ccccc12	0.0132 µM (active)
CC=C(C)C(=O)N[C@@H](c1ccccc1)[C@@H](O)C(=O)O[C@H]1C[C@@]2(O)[C@@H](OC(=O)c3ccccc3)[C@@H]3[C@]4(OC(C)=O)CO[C@@H]4C[C@H](O)[C@@]3(C)C(=O)[C@H](OC(C)=O)C(=C1C)C2(C)C	inactive
